Results: PubChem BioAssay
Unmarked numbers belong to inactive results. For some of these results: Entries with a potency or affinity are not part of this list. Activity calls are given as the source filed them. Unless noted, how the calls were made is not given here.

Legend:
[1] = antimalarial activity against Dd2 strain (AID 2302;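 active means growth inhibition above 50% at the single 2 µM test dose, taken to imply half-maximal potency below 2 µM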;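 further: 0% = DMSO untreated growth and 100% = chloroquine plus artemisinin killed control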); details: P. falciparum Dd2 in RBCs, LDH growth readout, 72 h; at 2 µM; active compounds read high
[2] = HepG2 cytotoxicity, primary screen, cytotoxicity control for P. falciparum antimalarial project, cell-based, ATP luminescence (AID 2303;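 active means inhibition above 50%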;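 further: 0% = DMSO wells and 100% = digitonin-killed cells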); details: HepG2 viability, 24-48 h, at 10 µM, active compounds read high
[3] = molecular target: L-lactate dehydrogenase (Plasmodium falciparum (isolate CDC / Honduras)) (UniProt Q27743); experiment: PfLDH activity inhibition – cell lysate, 3D7 strain, counter-screen for P. falciparum growth inhibition project (AID 2304);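 further: 0% = vehicle and 100% = reference inhibitor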; details: P. falciparum 3D7 crude extract, LDH APAD/NBT absorbance; at 2 µM; active compounds read high
[4] = inhibition of 3D7 malaria parasite growth – strain 3D7 (AID 2306);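 further: 0% = DMSO wells and 100% = chloroquine plus artemisinin control wells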; details: P. falciparum 3D7 erythrocytic growth, LDH absorbance, 72 h; at 2 µM; active compounds read high
[5] = molecular target: Calcium-dependent protein kinase 1 (Plasmodium falciparum (isolate 3D7)) (UniProt P62344); experiment: PfCDPK1 kinase inhibitors, biochemical, TCAMS library (AID 1159585; cut-off not given, nearly all actives have IC50 up to about 0.98 µM;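 further: inhibitors leave more ATP so luminescence rises with inhibition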); details: recombinant PfCDPK1, Kinase-Glo ATP depletion luminescence
[6] = molecular target: Plasmodium falciparum protein kinase 6 (PK6, PF3D7_1337100) (UniProt Q8IDW1); experiment: PfPK6 kinase inhibitors, biochemical, TCAMS library (AID 1159586); details: recombinant PfPK6, Kinase-Glo ATP depletion luminescence
[7] = molecular target: Protein kinase 7 (PK7), Plasmodium falciparum 3D7 (PF3D7_0213400) (UniProt Q7YTF7); experiment: inhibition of Plasmodium PK7 catalytic activity – biochemical, TCAMS antimalarial set, Kinase-Glo luminescence (AID 1159587); details: recombinant PfPK7, Kinase-Glo ATP depletion luminescence
[8] = molecular target: Calcium-dependent protein kinase 4 (Plasmodium falciparum (isolate 3D7)) (UniProt Q8IBS5); experiment: PfCDPK4 kinase inhibitors, biochemical, TCAMS library (AID 1159588; cut-off not given, nearly all actives have IC50 up to about 0.91 µM); details: recombinant PfCDPK4, Kinase-Glo ATP depletion luminescence
Chain of Calcium-dependent protein kinase 4 (Plasmodium falciparum (isolate 3D7)) (Q8IBS5 whole entry, looked up): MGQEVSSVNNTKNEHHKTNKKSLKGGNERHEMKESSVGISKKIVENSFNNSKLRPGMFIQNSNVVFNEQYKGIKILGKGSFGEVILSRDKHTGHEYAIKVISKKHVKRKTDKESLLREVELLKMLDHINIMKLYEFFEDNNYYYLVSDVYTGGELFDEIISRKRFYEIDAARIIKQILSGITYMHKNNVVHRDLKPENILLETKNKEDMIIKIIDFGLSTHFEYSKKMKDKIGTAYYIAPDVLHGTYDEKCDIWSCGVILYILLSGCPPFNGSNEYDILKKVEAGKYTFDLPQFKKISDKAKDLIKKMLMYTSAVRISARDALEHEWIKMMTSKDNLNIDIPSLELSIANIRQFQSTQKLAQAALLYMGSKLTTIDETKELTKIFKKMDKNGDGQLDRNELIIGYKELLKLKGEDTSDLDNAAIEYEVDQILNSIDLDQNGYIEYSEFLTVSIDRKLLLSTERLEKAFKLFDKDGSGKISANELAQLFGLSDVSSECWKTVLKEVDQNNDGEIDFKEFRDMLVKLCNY

Chain of Plasmodium falciparum protein kinase 6 (PK6, PF3D7_1337100) (Q8IDW1 1-305): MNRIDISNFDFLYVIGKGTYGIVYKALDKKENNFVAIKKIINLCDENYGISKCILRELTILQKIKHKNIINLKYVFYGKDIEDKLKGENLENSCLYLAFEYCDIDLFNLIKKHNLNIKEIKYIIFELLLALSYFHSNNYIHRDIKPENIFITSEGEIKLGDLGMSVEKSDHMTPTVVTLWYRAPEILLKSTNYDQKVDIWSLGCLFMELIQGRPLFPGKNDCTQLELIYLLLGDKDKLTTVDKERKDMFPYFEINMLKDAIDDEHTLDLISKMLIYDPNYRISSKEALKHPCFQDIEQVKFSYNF
Chain of Protein kinase 7 (PK7), Plasmodium falciparum 3D7 (PF3D7_0213400) (Q7YTF7 1-343): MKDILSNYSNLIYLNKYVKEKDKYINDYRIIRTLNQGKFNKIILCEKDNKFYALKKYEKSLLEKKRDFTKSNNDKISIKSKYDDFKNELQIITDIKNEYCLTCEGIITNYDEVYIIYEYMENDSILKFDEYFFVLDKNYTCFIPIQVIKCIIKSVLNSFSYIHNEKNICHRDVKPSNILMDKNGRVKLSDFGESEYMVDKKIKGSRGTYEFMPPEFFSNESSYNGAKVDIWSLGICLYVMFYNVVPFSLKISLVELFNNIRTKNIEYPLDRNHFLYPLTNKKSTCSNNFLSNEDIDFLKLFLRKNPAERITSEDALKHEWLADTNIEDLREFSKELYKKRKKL
Chain of Calcium-dependent protein kinase 1 (Plasmodium falciparum (isolate 3D7)) (P62344 whole entry, looked up): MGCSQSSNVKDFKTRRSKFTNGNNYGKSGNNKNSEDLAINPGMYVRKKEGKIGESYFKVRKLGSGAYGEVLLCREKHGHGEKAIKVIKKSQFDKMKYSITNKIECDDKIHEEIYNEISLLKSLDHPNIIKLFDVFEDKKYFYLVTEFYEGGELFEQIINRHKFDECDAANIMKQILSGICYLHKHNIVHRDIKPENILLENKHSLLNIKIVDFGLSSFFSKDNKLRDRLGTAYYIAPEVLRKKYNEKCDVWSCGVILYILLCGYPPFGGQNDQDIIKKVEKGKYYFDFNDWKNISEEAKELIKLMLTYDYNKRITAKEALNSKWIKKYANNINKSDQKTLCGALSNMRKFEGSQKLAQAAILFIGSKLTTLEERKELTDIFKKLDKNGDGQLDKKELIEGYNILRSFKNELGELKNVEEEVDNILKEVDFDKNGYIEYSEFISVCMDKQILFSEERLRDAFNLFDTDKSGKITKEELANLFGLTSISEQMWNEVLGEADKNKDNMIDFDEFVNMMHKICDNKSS
Chain of L-lactate dehydrogenase (Plasmodium falciparum (isolate CDC / Honduras)) (Q27743 whole entry, looked up): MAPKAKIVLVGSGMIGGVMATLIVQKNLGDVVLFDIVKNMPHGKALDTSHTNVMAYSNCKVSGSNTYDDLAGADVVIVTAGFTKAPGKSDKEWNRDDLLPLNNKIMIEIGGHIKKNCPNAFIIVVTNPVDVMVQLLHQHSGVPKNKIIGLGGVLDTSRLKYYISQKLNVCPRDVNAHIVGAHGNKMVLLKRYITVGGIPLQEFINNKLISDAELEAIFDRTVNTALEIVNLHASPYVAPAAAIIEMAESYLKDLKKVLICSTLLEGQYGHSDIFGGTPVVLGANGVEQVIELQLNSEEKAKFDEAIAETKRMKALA

SMILES | growth inhibition [1] | inhibition [2] | inhibition [3] [%] | growth inhibition [4] | outcome [5] | outcome [6] | outcome [7] | outcome [8]
CC(CCCCCC(=O)Nc1ccc(CC(C)NCCc2cccc(Cl)c2)cc1)NCCc1cccc(Cl)c1 (stereo not drawn) | 37% | 99% (active) | 1 | 91% (active) | inactive | inactive | inactive | inactive
Cc1ccc(Cl)c2sc(N3CCN(C(=O)c4ccc([N+](=O)[O-])o4)CC3)nc12 | 94% (active) | 21% | -5 | 97% (active) | inactive | inactive | inactive | inactive
O=S(=O)(NCCN1CCCC1)c1ccc(-c2cccc(CNCc3ccc(F)cc3)c2)cc1F | 36% | 43% | -1 | 97% (active) | inactive | inactive | inactive | inactive
CC(C)N=C(N)NN=Cc1ccc(Cl)c(Cl)c1 | 12% | -8% | -2 | 101% (active) | inactive | inactive | inactive | inactive
Cc1noc(C)c1-c1cccc(CNCc2cccc(-c3cccc(-c4nc5ccccc5[nH]4)c3)c2)c1 | 54% (active) | 22% | 2 | 102% (active) | inactive | inactive | inactive | inactive
Cc1cc(Nc2cccc(C#N)c2)nc(Nc2ccccc2C)n1 | 46% | 10% | 0 | 95% (active) | inactive | inactive | inactive | inactive
Cc1ccc(NC(=O)c2cc([N+](=O)[O-])ccc2NCc2cccnc2)cc1Cl | 58% (active) | 9% | -5 | 86% (active) | inactive | inactive | inactive | inactive
Cc1cccc2[nH]c(-c3cccc(-c4ccc(NC(=O)Cc5ccccn5)cc4)c3)nc12 | 57% (active) | 25% | 3 | 94% (active) | inactive | inactive | inactive | inactive
CC(=O)Nc1ccc(S(=O)(=O)N2CCN(c3nc(NC4CCCC4)c4ccccc4n3)CC2)cc1 | 2% | 7% | 1 | 88% (active) | inactive | inactive | inactive | inactive
COc1cccc2cc(C(=O)N[C@@H](CC(C)C)C(=O)Nc3cc(F)ccc3Br)oc12 | 45% | 7% | -1 | 87% (active) | inactive | inactive | inactive | inactive
O=C(/C=C/c1ccc(Cl)c(Cl)c1)NCCCCCN1CCCN(C(=S)Nc2cccc(Cl)c2)CC1 | 7% | 19% | 0 | 93% (active) | inactive | inactive | inactive | inactive
Cc1cc(CNC(=O)c2ccc(-c3ccc(-c4nc5ccc(C(F)(F)F)cc5[nH]4)s3)cc2)on1 | 56% (active) | 15% | -1 | 93% (active) | inactive | inactive | inactive | inactive
CCC1(C)N=C(N)N=C(N)N1c1ccc(Cl)cc1 (stereo not drawn) | -1% | 7% | -3 | 95% (active) | inactive | inactive | inactive | inactive
O=C(Cn1nc(Br)nc1[N+](=O)[O-])NCC1CCCCC1 | 57% (active) | -8% | -5 | 96% (active) | inactive | inactive | inactive | inactive
CCOc1cc(CC)ccc1C1CCN(CCN2CCC(NC(=O)c3ccc(-c4ccc(C(C)=O)cc4)cc3)CC2)CC1 | 8% | 25% | -1 | 100% (active) | inactive | inactive | inactive | inactive
Cc1cc(-c2ccc(NC(=O)N3CCc4cc(Cl)c(N5CCN(C)CC5)cc43)cc2)ccc1C#N | 83% (active) | 100% (active) | -2 | 101% (active) | inactive | inactive | inactive | inactive
CC(=O)Nc1ccc(C(=O)Nc2ccc(-c3cccc(-c4nc5ccccc5[nH]4)c3)cc2)cn1 | 84% (active) | 34% | 2 | 99% (active) | inactive | inactive | inactive | inactive
CC(C)(C)c1cc(C(=O)N2CCC(c3ccccn3)CC2)n(Cc2ccccc2)n1 | 90% (active) | 3% | -3 | 96% (active) | inactive | inactive | inactive | inactive
COc1ccc(C=NNc2cc(C)nc3c(C)cccc23)c2ccccc12 | 98% (active) | 3% | 0 | 102% (active) | inactive | inactive | inactive | inactive
CCOc1ccc(N2C(N)=NC(N)=NC2(C)C)cc1 | -2% | 10% | 0 | 95% (active) | inactive | inactive | inactive | inactive
CN1CCc2ccc(NC(=O)Nc3ccc(-c4ccccc4)cc3)cc2C1 | 45% | 24% | 3 | 90% (active) | inactive | inactive | inactive | inactive

SMILES | growth inhibition [1] | inhibition [2] | inhibition [3] [%] | growth inhibition [4] | outcome [5] | outcome [6] | outcome [7] | outcome [8]
Cc1cc(N2CCCC2)nc(Nc2ccc(NC(=O)c3cccc(F)c3)cc2)n1 | 28% | 39% | -3 | 97% (active) | inactive | inactive | inactive | inactive
COc1ccccc1C1CCN(C2CCC(NC(=O)c3cc(-c4ccc(Cl)cc4)cs3)CC2)CC1 (stereo not drawn) | 100% (active) | 61% (active) | -1 | 101% (active) | inactive | inactive | inactive | inactive
Fc1cccc(COc2ccc(-n3ccc4c(NCCCn5ccnc5)ncnc43)cc2Cl)n1 | 29% | 14% | -2 | 87% (active) | inactive | inactive | inactive | inactive
CC(C)c1ccc(CN2CCC(CNC(=O)c3cc(-c4ccc(N(C)C)cc4)cs3)C2)cc1 (stereo not drawn) | 32% | 36% | 5 | 83% (active) | inactive | inactive | inactive | inactive
COc1ccc2nccc([C@@H](O)CN3CCC(NCc4cc5oc(=O)n(C)c5cc4F)CC3)c2c1 | 72% (active) | -3% | -2 | 99% (active) | inactive | inactive | inactive | inactive
O=C(Nc1ccc(-c2ccc(-c3nc4ccccc4[nH]3)s2)cc1)Nc1ccc(F)c(F)c1F | 97% (active) | 57% (active) | 5 | 99% (active) | inactive | inactive | inactive | inactive
COc1ccc(OC)c(NC(=O)c2c(-c3c(F)cccc3Cl)noc2C)c1 | 25% | -1% | -1 | 94% (active) | inactive | inactive | inactive | inactive
COc1ccc2ncc(F)c([C@H](O)CN3CCC(NCc4ccc5c(c4)NC(=O)CS5)CC3)c2c1 | 98% (active) | 7% | -13 | 102% (active) | inactive | inactive | inactive | inactive
Oc1[nH]c2ccccc2c1N=NC(=S)N1CCOCC1 | 75% (active) | 51% (active) | 6 | 95% (active) | inactive | inactive | inactive | inactive
S=C(NCCCCCN1CCC(c2c[nH]c3ccccc23)CC1)Nc1cc(Cl)cc(Cl)c1 | 35% | 25% | -4 | 100% (active) | inactive | inactive | inactive | inactive
Cn1c(=N)n(CC(=O)OCc2ccc(OCc3ccccc3)cc2)c2ccccc21 | 74% (active) | 5% | -5 | 100% (active) | inactive | inactive | inactive | inactive
COc1cc2ncnc(Nc3ccc(OCc4ccccc4Br)c(Cl)c3)c2cc1OC | 6% | 25% | -4 | 96% (active) | inactive | inactive | inactive | inactive
O[C@H](c1cc(C(F)(F)F)nc2c(C(F)(F)F)cccc12)[C@@H]1CCCCN1 | 99% (active) | 29% | 7 | 99% (active) | inactive | inactive | inactive | inactive
CC(C)C(=O)ONC1=NC(C)(C)N(OCCCOc2cc(Cl)c(Cl)cc2Cl)C(N)=N1 | 96% (active) | 64% (active) | -4 | 95% (active) | inactive | inactive | inactive | inactive
COc1ccccc1-n1c(SCC(=O)c2ccc3c(c2)CC(=O)N3C)nnc1-c1cccs1 | 55% (active) | 7% | -3 | 95% (active) | inactive | inactive | inactive | inactive
CCCC(C)N(Cc1ccc(C(C)(C)C)cc1)C(=O)c1cccc(C#N)c1 (stereo not drawn) | 45% | 14% | -9 | 86% (active) | inactive | inactive | inactive | inactive
Cc1cccc(CN2CCCN(Cc3ccc(C(=O)Nc4ccc(C(C)(C)C)cc4)cc3)CC2)c1 | 4% | 57% (active) | -7 | 97% (active) | inactive | inactive | inactive | inactive
COc1ccc(Cn2c(=O)[nH]c3cc(C(=O)NC4CCN(Cc5ccccc5)CC4)ccc3c2=O)cc1 | 45% | 10% | -7 | 97% (active) | inactive | inactive | inactive | inactive
C(=N\Nc1nccc2sc(-c3cccnc3)cc12)/c1ccncc1 | 94% (active) | 65% (active) | 7 | 101% (active) | inactive | inactive | inactive | inactive
Cc1cccc(Nc2nc(N)c3ccccc3n2)c1 | 49% | 1% | 3 | 99% (active) | inactive | inactive | inactive | inactive
